For 13 compounds, growth results are on record in PubChem BioAssay (NCI).

What all share (test): NCI-60 one-dose screen, 48 h (100 = growth as untreated, 0 = no growth, -100 = all killed)
Holding throughout (settings): 10 µM unless noted

For assay [1], the system named is DU-145 prostate.
Assay [2] has as its system K-562 leukemia.
Assay [3] deals with MALME-3M melanoma.
In assay [4] the test system is MDA-MB-231 breast.
Assay [5] has as its system RXF 393 renal.
In assay [6] the test system is SF-268 CNS.
The subject of assay [7] is SF-295 CNS.
The test system of assay [8] is SF-539 CNS.
Assay [9] deals with UACC-257 melanoma.
Assay [10] concerns M14 melanoma.

Structures are written as SMILES. The panel holds about 83,000 compounds, 20% with a hit somewhere; the sample as a whole holds those more often.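 Single-dose data. Exposure time 48 hours. Values below 10 considered active.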 A number with no mark means an inactive call. Calls of active or inactive are those of the source.

On to `CN(C)c1nc(NCCNS(=O)(=O)c2ccc(C(=O)/C=C/c3ccc(Cl)cc3)cc2)nc(N2CCOCC2)n1`, for which the growth was 6.95% (active) in assay [1]; -6.36% (active) in assay [2]; 89.2% in assay [3]; 15.7% in [4]; -59.3% (active) in assay [5]; 57.8% in assay [6]. Further, the growth in [7] is 55.5%; in [8], -67.5% (active); in assay [9], 71.5%; in assay [10] it was -20.2% (active).

Turning to `CN1CCN(CCS(=O)(=O)Nc2cc(-c3ccc4ncnc(Nc5ccc(F)c(Cl)c5)c4c3)cnc2Cl)CC1`, the growth is 14.8% in assay [1]; 20.2% in [2]; -90.5% (active) in assay [3]; -41.3% (active) in assay [4]; -1.07% (active) in [5]; 40.8% in assay [6]. Further, the growth in [7] was 7.8% (active); in [8], -8.6% (active); in [9], 18.2%; in [10] it was 20.9%.

In the case of `O=C1Nc2ccccc2/C1=C\c1ccc(OCC(=O)c2ccc(Br)cc2)cc1`, the growth was 85.6% in assay [1]; 27.8% in [2]; 81% in assay [3]; 82.2% in assay [4]; 67.6% in assay [5]; 86.9% in [6]. The growth in [7] is 58.6%; in [8], 81.5%; in [9], 73.6%; in [10] it was 73.1%.

Take `CN(C)CCOc1ccc(C(=O)C2[C@H](c3ccc(Cl)cc3)[C@@H](c3ccccc3)NC23C(=O)Nc2ccc(Cl)cc23)cc1` (stereo not given in full): the growth in [1] was -80.3% (active); in assay [2] it was -76.1% (active); in [3], -87.8% (active); in [4] it was -93.6% (active); in assay [5], -92% (active); in assay [6], -64% (active). In addition, the growth in assay [7] is -89.3% (active); in [8], -98.5% (active); in assay [9], -81.2% (active); in assay [10] it was -90.1% (active).

With `CCOC(=O)c1ccc(NC(=S)NC(=O)c2cccc(NC(=O)c3ccc(C)cc3)c2)cc1`, the growth in assay [1] is 105%; in assay [2], 76.3%; in [3] it was 71.9%; in [4] it was 39.1%; in assay [5], 66.9%; in assay [6] it was 102%. In addition, the growth in [7] was 90.9%; in assay [8], 44.9%; in assay [9], 78.6%; in [10], 80.7%.

Take `C/C(=N/O)c1ccc(NC(=O)CSc2nnc(-c3ccc(-c4nc5ccc(Cl)cc5[nH]4)cc3)o2)cc1`: the growth was -13.6% (active) in [1]; 14.9% in [2]; -80.8% (active) in assay [3]; -96.5% (active) in assay [4]; -71.5% (active) in [5]; 17.6% in assay [6]. Further, the growth in [7] is -16.4% (active); in [8], -100% (active); in [9] it was -36.9% (active); in assay [10], -62.7% (active).

For `Nc1nc2cc(-c3ccc4ncnc(NCc5ccccc5)c4c3)ccc2o1`, the growth in assay [1] was 15.9%; in [2], 25.9%; in assay [3] it was -23.8% (active); in assay [4] it was -48.8% (active); in assay [5], -75.6% (active); in [6], 25%. The growth in assay [7] was -42.3% (active); in [8], -86.5% (active); in [9], 68.4%; in assay [10] it was 22.4%.

Consider `O=C(Nc1ccc(-c2ccc3c(c2)NC(=O)/C3=C\c2ccc[nH]2)cc1)Nc1ccc(Cl)c(C(F)(F)F)c1`, for which the growth in assay [1] was 44.1%; in assay [2] it was 15.2%; in assay [3], 64.4%; in assay [4], 72.2%; in assay [5], 42.3%; in [6], 46.3%. For the same compound, the growth in assay [7] was 38.4%; in assay [8] it was 44.2%; in [9], 24.5%; in assay [10], 54.8%.

As for `COc1ccc2c(c1)N=c1c-2cc2c(O)[nH]c(=S)n2c1=O`, the growth was 50.8% in assay [1]; 19.7% in assay [2]; 54.8% in assay [3]; 42.1% in assay [4]; 11.4% in assay [5]; 84.4% in assay [6]. Further, the growth in [7] was 26.1%; in assay [8], -7.78% (active); in assay [9], 53.4%; in [10], 40%.

Take `COc1ccc(NC(=O)Cn2c(/C=C/c3cccc(OC)c3)nc3ccccc3c2=O)cc1`: the growth in assay [1] is 74.3%; in [2], 84%; in [3] it was 62.7%; in assay [4], -30.3% (active); in assay [5] it was -31.9% (active); in assay [6], 66.1%. Further, the growth was 34.6% in assay [7], -45.7% (active) in assay [8], 81.1% in [9] and 61.2% in [10].

In the case of `N/C(=N\c1nc2ccccc2s1)NC(=O)Nc1ccccc1[N+](=O)[O-]`, the growth in assay [1] was 1.45% (active); in assay [2], 10.6%; in [3], 44.6%; in [4], -1.5% (active); in assay [5] it was 36.4%; in assay [6] it was 23%. The growth in assay [7] is 1.71% (active); in [8], -41.1% (active); in [9], 60.1%; in [10] it was 16.3%.

Consider `CC[C@@]12CC(C(=O)OC)=C3Nc4cc5c(cc4[C@@]34CCN(C[C@H]3O[C@H]31)[C@@H]24)[C@@H]1[C@H](O5)[C@@H](O)[C@@]2(CC)CC(C(=O)OC)=C3Nc4cc(O)ccc4[C@@]34CCN1[C@@H]24`, for which the growth is 7.47% (active) in assay [1]; -8.19% (active) in [2]; -39.6% (active) in assay [3]; -70.4% (active) in assay [4]; -98.4% (active) in [5]; 10.3% in assay [6]. The growth was -63% (active) in assay [7], -53.1% (active) in assay [8], -23.5% (active) in assay [9] and -61.4% (active) in assay [10].

For the compound `COc1ccc2[nH]cc(-c3cc4nc(-c5cn(C)c6ncc(Br)cc56)cc(N)n4n3)c2c1`, the growth is -70.7% (active) in assay [1]; -27.4% (active) in assay [2]; -87% (active) in [3]; -83.8% (active) in assay [4]; -77.2% (active) in assay [5]; -44% (active) in [6]. The growth in [7] was -77.4% (active); in assay [8], -95.4% (active); in assay [9], -82.3% (active); in assay [10], -85.2% (active).
